Details in all cases: mRNA level, 48 h; actives raise or lower the signal
Read-out in assay [1]: Keratin 19 (KRT19), KRT19 (gene 3880)
The assay can be described thus: LTEA_HepaRG_KRT19: Life Technologies and Expression Analysis (LTEA) Assay for Keratin 19 (KRT19) using HepaRG (AID 2283512). In short, it runs like this: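 Differentiated human HepaRG cells, plated 48 h, were exposed in duplicate for 48 h in serum-free induction medium to eight half-log concentrations up to 100 uM in 0.5% DMSO. KRT19 mRNA was quantified by qRT-PCR, normalized to ACTB, GAPDH and POLR2A, and fitted bidirectionally versus DMSO.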

Read-out in assay [2]: JUN Transcription Factor, JUN (gene 3725)
Nature of the assay: LTEA_HepaRG_JUN: Life Technologies and Expression Analysis (LTEA) Assay for JUN Transcription Factor using HepaRG (AID 2283513). In short, it runs like this: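 Gene-expression endpoint: JUN mRNA (qRT-PCR, normalized to three reference genes) in HepaRG cultures treated 48 h with chemicals, duplicate wells, 100 uM maximum with half-log dilutions; bidirectional fitting relative to 0.5% DMSO.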

Read-out in assay [3]: Lipase C (LIPC), LIPC (gene 3990)
The assay can be described thus: LTEA_HepaRG_LIPC: Life Technologies and Expression Analysis (LTEA) Assay for Lipase C (LIPC) using HepaRG (AID 2283514). Put shortly: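 LIPC expression was quantified by qRT-PCR against three housekeeping genes (ACTB, GAPDH, POLR2A). Differentiated human HepaRG cells received eight half-log doses (top 100 uM, 0.5% DMSO) in duplicate for 48 h; fitting bidirectional relative to DMSO.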

Read-out in assay [4]: Lipoprotein lipase (LPL), LPL (gene 4023)
Nature of the assay: LTEA_HepaRG_LPL: Life Technologies and Expression Analysis (LTEA) Assay for Lipoprotein lipase (LPL) using HepaRG (AID 2283515). In short, it runs like this: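 LPL transcript levels quantified by TaqMan qRT-PCR against three housekeeping genes after 48 h chemical treatment of HepaRG cells. Eight-point half-log series from 100 uM in 0.5% DMSO, tested in duplicate; bidirectional fitting versus vehicle.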

Read-out in assay [5]: matrix metalloproteinase-10 (MMP10), MMP10 (gene 4319)
Nature of the assay: LTEA_HepaRG_MMP10: Life Technologies and Expression Analysis (LTEA) Assay for matrix metalloproteinase-10 (MMP10) using HepaRG (AID 2283517). Put shortly: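 Expression measured by TaqMan qRT-PCR with ACTB/GAPDH/POLR2A normalisation after 48 h chemical exposure of HepaRG cells. Eight half-log concentrations, top 100 uM, 0.5% DMSO vehicle, duplicates; gain or loss fitted against vehicle.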

Read-out in assay [6]: matrix metalloproteinase-3 (MMP3), MMP3 (gene 4314)
Nature of the assay: LTEA_HepaRG_MMP3: Life Technologies and Expression Analysis (LTEA) Assay for matrix metalloproteinase-3 (MMP3) using HepaRG (AID 2283519). In short, it runs like this: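 Fluidigm-based TaqMan qRT-PCR, normalized to ACTB, GAPDH and POLR2A and fitted bidirectionally versus 0.5% DMSO, measured transcript levels. Treatment: duplicate 48 h exposures of HepaRG cells, ~100,000/well, to eight half-log concentrations topping at 100 uM.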

Read-out in assay [7]: Paternally Expressed 10 (PEG10), PEG10 (gene 23089)
The assay can be described thus: LTEA_HepaRG_PEG10: Life Technologies and Expression Analysis (LTEA) Assay for Paternally Expressed 10 (PEG10) using HepaRG (AID 2283520). Put shortly:
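After 48 h exposure of differentiated HepaRG cells (0.5% DMSO vehicle, eight concentrations up to 100 uM, duplicates), PEG10 mRNA was measured by TaqMan qRT-PCR. Values were normalised to endogenous control genes and analysed bidirectionally against vehicle.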

Read-out in assay [8]: Nuclear factor NF-kappa-B p105 subunit (Homo sapiens) (UniProt P19838)
Nature of the assay: LTEA_HepaRG_NFKB1: Life Technologies and Expression Analysis (LTEA) Assay for Nuclear Factor Kappa B Subunit 1 (NFKB1) using HepaRG (AID 2283521). Put shortly:
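Differentiated human HepaRG cells were exposed for 48 h in serum-free induction medium to eight concentrations (top 100 uM, half-log steps, 0.5% DMSO), in duplicate. NFKB1 mRNA was measured by TaqMan qRT-PCR, normalized to ACTB/GAPDH/POLR2A, and fitted bidirectionally against DMSO.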

Read-out in assay [9]: Protein phosphatase 2A (PPP2R4), PTPA (gene 5524)
Nature of the assay: LTEA_HepaRG_PPP2R4: Life Technologies and Expression Analysis (LTEA) Assay for Protein phosphatase 2A (PPP2R4) using HepaRG (AID 2283522). Put shortly:
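Using HepaRG cultures maintained in 0.5% DMSO, chemicals are tested 48 h at up to 100 uM in duplicate. Induction or suppression of PPP2R4 mRNA, measured by qRT-PCR, is fitted bidirectionally against the vehicle baseline.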

Read-out in assay [10]: Phosphatase and tensin (PTEN), PTEN (gene 5728)
The assay can be described thus: LTEA_HepaRG_PTEN: Life Technologies and Expression Analysis (LTEA) Assay for Phosphatase and tensin (PTEN) using HepaRG (AID 2283523). In short, it runs like this:
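Read-out: TaqMan qRT-PCR of PTEN transcript, normalized to three housekeeping genes, fitted in both directions against 0.5% DMSO. Differentiated human HepaRG cultures received chemicals for 48 h, eight-point half-log series topping at 100 uM.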

Read-out in assay [11]: solute carrier (SLC22A1), SLC22A1 (gene 6580)
Nature of the assay: LTEA_HepaRG_SLC22A1: Life Technologies and Expression Analysis (LTEA) Assay for solute carrier (SLC22A1) using HepaRG (AID 2283524). Put shortly:
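Transcript level of SLC22A1 quantified by qRT-PCR (normalized to three housekeeping genes) after 48 h chemical exposure of HepaRG cells, eight concentrations up to 100 µM, half-log steps, 0.5% DMSO vehicle. Gain or loss relative to DMSO fitted bidirectionally.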

Read-out in assay [12]: Pyruvate Dehydrogenase Kinase 4 (PDK4), PDK4 (gene 5166)
Nature of the assay: LTEA_HepaRG_PDK4: Life Technologies and Expression Analysis (LTEA) Assay for Pyruvate Dehydrogenase Kinase 4 (PDK4) using HepaRG (AID 2283525). Put shortly:
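Readout is qRT-PCR of PDK4 transcript, normalized to three housekeeping genes, with bidirectional fitting against 0.5% DMSO vehicle. Differentiated HepaRG cells were treated 48 h in serum-free induction medium, duplicate wells, eight-point half-log series topping at 100 uM.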

Read-out in assay [13]: NAD(P)H dehydrogenase [quinone] 1 (NQO1), NQO1 (gene 1728)
The assay can be described thus: LTEA_HepaRG_NQO1: Life Technologies and Expression Analysis (LTEA) Assay for NAD(P)H dehydrogenase [quinone] 1 (NQO1) using HepaRG (AID 2283526). In short, it runs like this: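 In this assay, gene expression is read by qRT-PCR after 48 h exposure of HepaRG cells to eight concentrations (max 100 uM, half-log) in 0.5% DMSO. Each chemical runs in duplicate, and activity is scored relative to vehicle.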

Read-out in assay [14]: Nuclear factor erythroid 2-related factor 2 (Homo sapiens) (UniProt Q16236)
Nature of the assay: LTEA_HepaRG_NFE2L2: Life Technologies and Expression Analysis (LTEA) Assay for Nuclear factor erythroid 2-related factor 2 (NFE2L2) Transcription Factor using HepaRG (AID 2283527).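 On outcome: TaqMan qRT-PCR transcript level normalised to ACTB GAPDH and POLR2A housekeeping genes.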 Put shortly: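 NFE2L2 transcript level was read by qRT-PCR (housekeeping ACTB/GAPDH/POLR2A normalisation) after 48 h chemical treatment of HepaRG in serum-free induction medium. Duplicate 8-point half-log curves, top 100 uM, 0.5% DMSO vehicle; up- or down-regulation fitted against vehicle.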

Read-out in assay [15]: succinate dehydrogenase complex iron sulfur subunit B (SDHB), SDHB (gene 6390)
The assay can be described thus: LTEA_HepaRG_SDHB: Life Technologies and Expression Analysis (LTEA) Assay for succinate dehydrogenase complex iron sulfur subunit B (SDHB) using HepaRG (AID 2283528). In short, it runs like this:
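HepaRG, 48 h exposure, 8-pt half-log series from 100 uM in 0.5% DMSO, duplicates. Readout: SDHB mRNA by Fluidigm qRT-PCR vs housekeeping genes; bidirectional fit relative to DMSO.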

Read-out in assay [16]: Signal transducer and activator of transcription 3 (Homo sapiens) (UniProt P40763)
Nature of the assay: LTEA_HepaRG_STAT3: Life Technologies and Expression Analysis (LTEA) Assay for Signal transducer and activator of transcription (STAT3) using HepaRG (AID 2283529). Put shortly:
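STAT3 transcript quantified by qRT-PCR against three housekeeping genes (ACTB, GAPDH, POLR2A), fitted both directions relative to DMSO. HepaRG cultures exposed 48 h to eight half-log concentrations, top 100 uM, 0.5% DMSO, serum-free induction medium.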

Read-out in assay [17]: solute carrier (SLCO1B1), SLCO1B1 (gene 10599)
The assay can be described thus: LTEA_HepaRG_SLCO1B1: Life Technologies and Expression Analysis (LTEA) Assay for solute carrier (SLCO1B1) using HepaRG (AID 2283530). Put shortly:
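Differentiated human HepaRG cells, plated 48 h, switched to serum-free induction medium and exposed in duplicate for 48 h to 8 half-log concentrations (top 100 uM) in 0.5% DMSO. SLCO1B1 mRNA by TaqMan qRT-PCR, normalized to ACTB/GAPDH/POLR2A.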

Read-out in assay [18]: sulfotransferase 2A1 (SULT2A1), SULT2A1 (gene 6822)
The assay can be described thus: LTEA_HepaRG_SULT2A1: Life Technologies and Expression Analysis (LTEA) Assay for sulfotransferase 2A1 (SULT2A1) using HepaRG (AID 2283531). In short, it runs like this: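 Differentiated human HepaRG cells in serum-free induction medium were exposed for 48 h to eight half-log concentrations (top 100 uM, 0.5% DMSO). SULT2A1 mRNA was measured by qRT-PCR, normalized to ACTB, GAPDH and POLR2A, and fitted bidirectionally against DMSO.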

Read-out in assay [19]: Transforming Growth Factor (TGFA), TGFA (gene 7039)
The assay can be described thus: LTEA_HepaRG_TGFA: Life Technologies and Expression Analysis (LTEA) Assay for Transforming Growth Factor (TGFA) using HepaRG (AID 2283532). Put shortly: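 TGFA transcript quantified by qRT-PCR (Fluidigm arrays) against three housekeeping genes, after 48 hours chemical treatment of HepaRG cells. Top concentration 100 uM with half-log dilutions, 8 points, duplicates, 0.5% DMSO.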

Read-out in assay [20]: Transforming Growth Factor (TGFB1), TGFB1 (gene 7040)
Nature of the assay: LTEA_HepaRG_TGFB1: Life Technologies and Expression Analysis (LTEA) Assay for Transforming Growth Factor (TGFB1) Transporter using HepaRG (AID 2283533). In short, it runs like this: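 Differentiated human HepaRG cells in serum-free induction medium were exposed in duplicate for 48 h to eight concentrations (top 100 uM, half-log steps, 0.5% DMSO). TGFB1 mRNA was quantified by qRT-PCR, normalized to ACTB, GAPDH, POLR2A, and fitted bidirectionally against DMSO.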

This passage reports AC50 and outcome results from PubChem BioAssay (EPA / NIEHS).

Molecules are shown by their SMILES. Calls of active or inactive are those of the source. How the source made its calls: active means hit-call score of the fitted dose curve at least 0.9, where 1 is the maximum; inactive means score below 0.9.

Nuclear factor erythroid 2-related factor 2 (Homo sapiens), sequence (Q16236 whole entry, looked up): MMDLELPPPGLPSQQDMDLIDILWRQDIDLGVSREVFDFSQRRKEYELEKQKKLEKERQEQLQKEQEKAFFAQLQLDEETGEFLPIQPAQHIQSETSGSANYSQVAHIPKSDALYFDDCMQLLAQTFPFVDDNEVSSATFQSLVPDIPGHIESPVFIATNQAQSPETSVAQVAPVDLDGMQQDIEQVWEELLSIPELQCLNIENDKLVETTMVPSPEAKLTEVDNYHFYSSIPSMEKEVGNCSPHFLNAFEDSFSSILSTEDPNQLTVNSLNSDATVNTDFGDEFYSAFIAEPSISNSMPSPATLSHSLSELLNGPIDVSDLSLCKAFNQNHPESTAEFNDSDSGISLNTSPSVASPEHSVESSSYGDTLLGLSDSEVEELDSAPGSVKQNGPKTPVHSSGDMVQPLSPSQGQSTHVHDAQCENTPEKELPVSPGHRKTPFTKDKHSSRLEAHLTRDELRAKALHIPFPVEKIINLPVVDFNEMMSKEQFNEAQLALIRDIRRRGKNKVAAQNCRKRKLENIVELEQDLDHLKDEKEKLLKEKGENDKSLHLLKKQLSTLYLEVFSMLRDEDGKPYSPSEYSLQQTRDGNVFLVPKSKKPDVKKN
Signal transducer and activator of transcription 3 (Homo sapiens), sequence (P40763 whole entry, looked up): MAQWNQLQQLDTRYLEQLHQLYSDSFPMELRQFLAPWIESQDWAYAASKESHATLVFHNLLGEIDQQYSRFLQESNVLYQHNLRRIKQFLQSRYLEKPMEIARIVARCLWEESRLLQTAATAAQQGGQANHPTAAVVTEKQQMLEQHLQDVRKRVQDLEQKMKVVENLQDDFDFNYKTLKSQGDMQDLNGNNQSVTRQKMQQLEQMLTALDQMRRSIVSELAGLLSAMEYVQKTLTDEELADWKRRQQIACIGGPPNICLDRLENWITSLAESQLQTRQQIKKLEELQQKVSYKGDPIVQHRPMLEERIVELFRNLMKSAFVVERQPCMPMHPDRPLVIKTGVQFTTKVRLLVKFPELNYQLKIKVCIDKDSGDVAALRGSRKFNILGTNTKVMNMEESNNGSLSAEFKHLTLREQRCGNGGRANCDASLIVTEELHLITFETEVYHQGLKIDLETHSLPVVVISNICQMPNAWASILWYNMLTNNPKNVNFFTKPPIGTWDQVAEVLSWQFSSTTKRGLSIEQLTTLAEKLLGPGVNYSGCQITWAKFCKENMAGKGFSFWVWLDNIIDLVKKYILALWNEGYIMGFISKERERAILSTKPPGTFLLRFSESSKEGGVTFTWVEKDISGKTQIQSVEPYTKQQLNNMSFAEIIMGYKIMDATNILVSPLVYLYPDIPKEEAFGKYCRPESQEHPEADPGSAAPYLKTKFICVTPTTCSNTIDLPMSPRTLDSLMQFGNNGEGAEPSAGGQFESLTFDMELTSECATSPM
Nuclear factor NF-kappa-B p105 subunit (Homo sapiens), sequence (P19838 whole entry, looked up): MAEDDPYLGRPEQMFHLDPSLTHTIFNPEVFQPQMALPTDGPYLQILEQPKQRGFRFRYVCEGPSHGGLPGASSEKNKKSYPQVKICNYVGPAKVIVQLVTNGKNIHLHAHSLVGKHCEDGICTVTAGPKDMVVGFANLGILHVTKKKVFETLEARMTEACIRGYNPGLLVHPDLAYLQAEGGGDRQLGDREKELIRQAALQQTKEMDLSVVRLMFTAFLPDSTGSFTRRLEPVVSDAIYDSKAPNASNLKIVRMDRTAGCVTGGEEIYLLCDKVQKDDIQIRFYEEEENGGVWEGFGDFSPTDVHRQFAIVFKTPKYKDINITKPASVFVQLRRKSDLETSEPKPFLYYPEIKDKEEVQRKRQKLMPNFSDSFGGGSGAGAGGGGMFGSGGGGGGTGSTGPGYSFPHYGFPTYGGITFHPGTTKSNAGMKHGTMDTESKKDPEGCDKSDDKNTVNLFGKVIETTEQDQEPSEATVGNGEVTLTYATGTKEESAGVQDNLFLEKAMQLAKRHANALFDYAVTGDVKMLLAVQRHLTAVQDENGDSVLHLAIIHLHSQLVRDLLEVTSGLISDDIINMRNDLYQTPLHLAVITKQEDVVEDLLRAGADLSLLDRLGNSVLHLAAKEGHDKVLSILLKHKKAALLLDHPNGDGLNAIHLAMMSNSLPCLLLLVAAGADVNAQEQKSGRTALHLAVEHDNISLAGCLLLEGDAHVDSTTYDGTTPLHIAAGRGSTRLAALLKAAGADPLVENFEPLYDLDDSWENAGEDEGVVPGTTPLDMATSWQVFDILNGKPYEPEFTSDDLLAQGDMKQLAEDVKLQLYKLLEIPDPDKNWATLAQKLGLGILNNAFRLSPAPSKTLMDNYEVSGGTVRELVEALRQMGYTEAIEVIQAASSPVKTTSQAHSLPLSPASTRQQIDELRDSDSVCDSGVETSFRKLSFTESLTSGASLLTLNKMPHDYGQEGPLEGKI

With `CCCCCCCCCCCCc1cccc(S(=O)(=O)O)c1`, the AC50 (as a rule, the midpoint of the concentration-response curve, whichever way the signal moves) in [1] was 76.1 µM (active); in [4], 8.93 µM (active); in [14] it was 45 µM (active); in [19], 45 µM (active); in [20], 45 µM (active). The compound was called inactive in assay [2], in assay [3], in assay [5], in assay [6], in assay [7] and in [8]. The outcome in assay [9], in assay [10], in assay [11], in assay [12], in [13] and in assay [15] was inactive. Besides, the result in assay [16], in assay [17] and in [18] was inactive.

Regarding `N#Cc1cccnc1`, the compound was called inactive in [1], in assay [2], in assay [3], in assay [4], in assay [5] and in assay [6]. In addition, the result in assay [7], in [9], in [10], in assay [11], in [12] and in assay [13] was inactive. The outcome in [14], in assay [15], in assay [16], in [17], in [18] and in assay [19] was inactive. Further, the compound was called inactive in [20].

Regarding `Oc1c(Cl)cc(Cl)cc1Cl`, the call in assay [1], in assay [2], in assay [3], in assay [4], in [5] and in assay [6] was inactive. Besides, the result in assay [7], in assay [9], in assay [10], in assay [11], in assay [12] and in assay [13] was inactive. Further, the compound was classed as inactive in assay [15], in assay [16], in assay [17], in assay [18], in assay [19] and in assay [20].

As to `Oc1cc(Cl)c(Cl)cc1Cl`, in [1], the half-maximal activity concentration (AC50) is 50 µM (active). In addition, the compound was called inactive in assay [2], in assay [3], in [4], in assay [5], in [6] and in assay [7]. Moreover, the call in assay [8], in [9], in assay [10], in assay [11], in assay [12] and in assay [13] was inactive. Moreover, the outcome in [14], in assay [15], in assay [16], in [17], in assay [18] and in assay [19] was inactive. Also, the outcome in [20] was inactive.
